Only a selection was taken, and the strongest signals are over-represented in it overall.
How the values were obtained:
Test in all cases: glycan array binding signal (z-score within array); higher = stronger binding
Conditions in all cases: glycan notation: IUPAC condensed, linker removed
[1] = molecular target: Fuc(a1-2)Gal(b1-3)GalNAc(b1-3)Gal(a1-4)Gal(b1-4)Glc
Method in brief: (§1)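 The binding signal is a Z-score computed within each array and averaged over linkers. Arrays of the same protein sequence at different concentrations or buffers were also averaged together. Data originate from 3228 arrays in the Consortium for Functional Glycomics database, kept only where the protein sequence was available.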

[2] = molecular target: Fuc(a1-2)Gal(b1-3)GlcNAc(b1-3)Gal(b1-4)Glc
Method in brief: as §1

[3] = molecular target: Fuc(a1-2)Gal(b1-3)[Fuc(a1-4)]GlcNAc
Method in brief: as §1

Fuc(a1-2)Gal(b1-4)Glc = molecular target: Fuc(a1-2)Gal(b1-4)Glc
Method in brief: as §1

[4] = molecular target: Fuc(a1-2)[Gal(a1-3)]Gal(b1-4)GlcNAc(b1-2)Man(a1-3)[Fuc(a1-2)[Gal(a1-3)]Gal(b1-4)GlcNAc(b1-2)Man(a1-6)]Man(b1-4)GlcNAc(b1-4)GlcNAc
Method in brief: as §1

[5] = molecular target: Fuc(a1-2)[Gal(a1-4)]Gal(b1-4)GlcNAc
Method in brief: as §1

[6] = molecular target: Fuc(a1-2)[GalNAc(a1-3)]Gal(b1-3)GlcNAc(b1-2)Man(a1-3)[Fuc(a1-2)[GalNAc(a1-3)]Gal(b1-3)GlcNAc(b1-2)Man(a1-6)]Man(b1-4)GlcNAc(b1-4)GlcNAc
Method in brief: as §1

[7] = molecular target: Fuc(a1-2)[GalNAc(a1-3)]Gal(b1-4)[Fuc(a1-3)]GlcNAc(b1-3)GalNAc
Method in brief: as §1

[8] = molecular target: Fuc(a1-3)[Gal(b1-4)]GlcNAc(b1-6)GalNAc
Method in brief: as §1

[9] = molecular target: Gal(a1-3)Gal(b1-3)GlcNAc(b1-2)Man(a1-3)[Gal(a1-3)Gal(b1-3)GlcNAc(b1-2)Man(a1-6)]Man(b1-4)GlcNAc(b1-4)GlcNAc
Method in brief: as §1

[10] = molecular target: Gal(a1-3)Gal(b1-3)GlcNAc(b1-3)GalNAc
Method in brief: as §1

Gal(a1-3)GalNAc = molecular target: Gal(a1-3)GalNAc
Method in brief: as §1

Gal(b1-3)Gal = molecular target: Gal(b1-3)Gal
Method in brief: as §1

Gal(b1-3)Gal(b1-4)GlcNAc = molecular target: Gal(b1-3)Gal(b1-4)GlcNAc
Method in brief: as §1

Gal(b1-3)GalNAc = molecular target: Gal(b1-3)GalNAc
Method in brief: as §1

[11] = molecular target: Gal(b1-3)GalNAc(a1-3)[Fuc(a1-2)]Gal(b1-4)Glc
Method in brief: as §1

Gal(b1-3)GalNAc(b1-3)Gal = molecular target: Gal(b1-3)GalNAc(b1-3)Gal
Method in brief: as §1

[12] = molecular target: Gal(b1-3)GalNAc(b1-4)Gal(b1-4)Glc
Method in brief: as §1

[13] = molecular target: Gal(b1-3)GalNAc(b1-4)[Neu5Ac(a2-3)]Gal(b1-4)Glc
Method in brief: as §1

Gal(b1-3)GlcNAc6S = molecular target: Gal(b1-3)GlcNAc6S
Method in brief: as §1

[14] = molecular target: Gal(b1-3)[Fuc(a1-4)]GlcNAc
Method in brief: as §1

[15] = molecular target: Gal(b1-3)[GlcNAc(b1-6)]GalNAc
Method in brief: as §1

[16] = molecular target: Gal(b1-3)[Neu5Ac(a2-6)]GalNAc
Method in brief: as §1

Gal(b1-4)Glc6S = molecular target: Gal(b1-4)Glc6S
Method in brief: as §1

[17] = molecular target: Gal(b1-4)GlcNAc(b1-2)Man(a1-3)Man(b1-4)GlcNAc(b1-4)GlcNAc
Method in brief: as §1

[18] = molecular target: Gal(b1-4)GlcNAc(b1-2)Man(a1-3)[GlcNAc(b1-4)][Gal(b1-4)GlcNAc(b1-2)Man(a1-6)]Man(b1-4)GlcNAc(b1-4)GlcNAc
Method in brief: as §1

[19] = molecular target: Gal(b1-4)GlcNAc(b1-2)[Gal(b1-4)GlcNAc(b1-6)]Man(a1-6)[Gal(b1-4)GlcNAc(b1-2)Man(a1-3)]Man(b1-4)GlcNAc(b1-4)[Fuc(a1-6)]GlcNAc
Method in brief: as §1

[20] = molecular target: Gal(b1-4)GlcNAc(b1-3)Gal(b1-4)GlcNAc(b1-3)GalNAc
Method in brief: as §1

[21] = molecular target: Gal3S(b1-4)[Fuc(a1-3)]GlcNAc
Method in brief: as §1

Gal3S6S(b1-4)GlcNAc6S = molecular target: Gal3S6S(b1-4)GlcNAc6S
Method in brief: as §1

Gal6S(b1-4)GlcNAc6S = molecular target: Gal6S(b1-4)GlcNAc6S
Method in brief: as §1

GlcA(b1-6)Gal = molecular target: GlcA(b1-6)Gal
Method in brief: as §1

[22] = molecular target: GlcNAc(a1-6)Gal(b1-4)GlcNAc
Method in brief: as §1

[23] = molecular target: GlcNAc(b1-2)Man(a1-3)[GlcNAc(b1-4)][GlcNAc(b1-2)Man(a1-6)]Man(b1-4)GlcNAc(b1-4)[Fuc(a1-6)]GlcNAc
Method in brief: as §1

[24] = molecular target: GlcNAc(b1-3)Gal(b1-4)GlcNAc(b1-3)Gal(b1-4)GlcNAc(b1-3)Gal(b1-4)GlcNAc(b1-2)Man(a1-3)[GlcNAc(b1-3)Gal(b1-4)GlcNAc(b1-3)Gal(b1-4)GlcNAc(b1-3)Gal(b1-4)GlcNAc(b1-2)Man(a1-6)]Man(b1-4)GlcNAc(b1-4)[Fuc(a1-6)]GlcNAc
Method in brief: as §1

[25] = molecular target: GlcNAc(b1-3)[GlcNAc(b1-4)][GlcNAc(b1-6)]GlcNAc
Method in brief: as §1

[26] = molecular target: Man(a1-2)Man(a1-6)[Man(a1-3)]Man(a1-6)[Man(a1-2)Man(a1-2)Man(a1-3)]Man
Method in brief: as §1

[27] = molecular target: Man(a1-3)[Man(a1-6)]Man(a1-6)[Man(a1-3)]Man
Method in brief: as §1

[28] = molecular target: Neu5Ac(a2-3)Gal(b1-4)GlcNAc(b1-3)Gal(b1-4)[Fuc(a1-3)]GlcNAc
Method in brief: as §1

[29] = molecular target: Neu5Ac(a2-3)Gal(b1-4)[Fuc(a1-3)]GlcNAc(b1-3)Gal(b1-4)[Fuc(a1-3)]GlcNAc(b1-3)Gal(b1-4)[Fuc(a1-3)]GlcNAc
Method in brief: as §1

[30] = molecular target: Neu5Ac(a2-3)Gal(b1-4)[Fuc(a1-3)]GlcNAc6S
Method in brief: as §1

[31] = molecular target: Neu5Ac(a2-6)Gal(b1-4)GlcNAc
Method in brief: as §1

[32] = molecular target: Neu5Ac(a2-6)Gal(b1-4)GlcNAc(b1-2)[Neu5Ac(a2-6)Gal(b1-4)GlcNAc(b1-4)]Man(a1-3)[GlcNAc(b1-4)][Neu5Ac(a2-6)Gal(b1-4)GlcNAc(b1-2)[Neu5Ac(a2-6)Gal(b1-4)GlcNAc(b1-6)]Man(a1-6)]Man(b1-4)GlcNAc(b1-4)GlcNAc
Method in brief: as §1

[33] = molecular target: Neu5Ac(a2-6)Gal(b1-4)GlcNAc(b1-3)Gal(b1-4)GlcNAc
Method in brief: as §1

[34] = molecular target: Neu5Ac(a2-6)Gal(b1-4)GlcNAc(b1-3)GalNAc
Method in brief: as §1

[35] = molecular target: Neu5Ac(a2-8)Neu5Ac(a2-8)Neu5Ac(a2-8)Neu5Ac(a2-3)[GalNAc(b1-4)]Gal(b1-4)Glc
Method in brief: as §1

[36] = molecular target: Neu5Ac9Ac(a2-3)Gal(b1-4)GlcNAc
Method in brief: as §1

[37] = molecular target: Neu5Gc(a2-8)Neu5Gc(a2-3)Gal(b1-4)GlcNAc
Method in brief: as §1

B1: CFEM-PPl (Pichia pastoris), F2QPV1 (protein)
chain: AVATPPACLLACAAEVVKESSDCDALNNIQCICENEGSAIHACLESTCPDGLSSTALQSFEDVCESVGTEANLDE
glycan array binding signal (z-score) [1]: -0.182
glycan array binding signal (z-score) [2]: -0.261
glycan array binding signal (z-score) [3]: -0.299
glycan array binding signal (z-score) (Fuc(a1-2)Gal(b1-4)Glc): -0.216
glycan array binding signal (z-score) [4]: -0.252
glycan array binding signal (z-score) [5]: -0.168
glycan array binding signal (z-score) [6]: -0.271
glycan array binding signal (z-score) [7]: 2.17
glycan array binding signal (z-score) [8]: 0.273
glycan array binding signal (z-score) [9]: -0.051
glycan array binding signal (z-score) [10]: -0.151
glycan array binding signal (z-score) (Gal(a1-3)GalNAc): -0.249
glycan array binding signal (z-score) (Gal(b1-3)Gal): 8.35
glycan array binding signal (z-score) (Gal(b1-3)Gal(b1-4)GlcNAc): 4.73
glycan array binding signal (z-score) (Gal(b1-3)GalNAc): 4.58
glycan array binding signal (z-score) [11]: 0.63
glycan array binding signal (z-score) (Gal(b1-3)GalNAc(b1-3)Gal): 7.59
glycan array binding signal (z-score) [12]: 11.5
glycan array binding signal (z-score) [13]: 1.48
glycan array binding signal (z-score) (Gal(b1-3)GlcNAc6S): 0.224
glycan array binding signal (z-score) [14]: -0.109
glycan array binding signal (z-score) [15]: 1.52
glycan array binding signal (z-score) [16]: 8.06
glycan array binding signal (z-score) (Gal(b1-4)Glc6S): 0.326
glycan array binding signal (z-score) [17]: -0.158
glycan array binding signal (z-score) [18]: -0.371
glycan array binding signal (z-score) [19]: 0.199
glycan array binding signal (z-score) [20]: -0.058
glycan array binding signal (z-score) [21]: -0.308
glycan array binding signal (z-score) (Gal3S6S(b1-4)GlcNAc6S): -0.019
glycan array binding signal (z-score) (Gal6S(b1-4)GlcNAc6S): 0.881
glycan array binding signal (z-score) (GlcA(b1-6)Gal): 1.49
glycan array binding signal (z-score) [22]: 1.68
glycan array binding signal (z-score) [23]: -0.286
glycan array binding signal (z-score) [24]: -0.05
glycan array binding signal (z-score) [25]: -0.262
glycan array binding signal (z-score) [26]: -0.274
glycan array binding signal (z-score) [27]: -0.201
glycan array binding signal (z-score) [28]: -0.181
glycan array binding signal (z-score) [29]: -0.258
glycan array binding signal (z-score) [30]: -0.175
glycan array binding signal (z-score) [31]: -0.156
glycan array binding signal (z-score) [32]: -0.31
glycan array binding signal (z-score) [33]: -0.404
glycan array binding signal (z-score) [34]: -0.218
glycan array binding signal (z-score) [35]: -0.099
glycan array binding signal (z-score) [36]: -0.318
glycan array binding signal (z-score) [37]: -0.14
